Records with an inconclusive call do not appear. The source made the active and inactive calls. Unless noted, the call rests on the fitted dose curve; in most records, active means well fitted curve in the direction sought with a large enough effect in the repeat runs; inconclusive means weak or mixed curves; inactive means no such curve, though single readings can be large; an effect the other way counts as inactive or inconclusive.
Tests used:
[1] = qHTS assay to test for compound auto fluorescence at 535 nm (green) in HEK293 cells (AID 720680)
[2] = qHTS assay to test for compound auto fluorescence at 460 nm (blue) in HEK293 cell free culture (AID 720681)
Procedure, shortened: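 Test compounds were pinned into cell-free culture medium (DMEM with 10% FBS) and fluorescence was read directly at Ex/Em 405/460 nm. Signals were expressed as fluorescence equivalents of triamterene, with DMSO vehicle as control.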

[3] = qHTS assay to test for compound auto fluorescence at 535 nm (green) in HEK293 cell free culture (AID 720682)
Procedure, shortened: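 Measurement is a direct plate read of green fluorescence (485 nm in, 535 nm out) after compound addition to serum-supplemented DMEM lacking cells, with fluorescein used to express intensities.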

[4] = qHTS assay to test for compound auto fluorescence at 590 nm (red) in HEK293 cell free culture (AID 720683)
Procedure, shortened: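 Tox21 10K library compounds were pinned into cell-free DMEM with 10% FBS and fluorescence was read at excitation 540 nm. Activity is expressed as Rose Bengal sodium equivalency.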

[5] = qHTS assay to test for compound auto fluorescence at 590 nm (red) in HepG2 cell free culture (AID 720684)
Procedure, shortened: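 Red fluorescence (540 nm excitation, 590 nm emission) was measured after compound transfer into cell-free MEM supplemented with 10% FBS. Values are equivalencies against Rose Bengal sodium.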

[6] = qHTS assay to test for compound auto fluorescence at 460 nm (blue) in HepG2 cell free culture (AID 720685)
Procedure, shortened: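 Compound (23 nL) or DMSO pinned into cell-free MEM with 10% FBS; blue fluorescence read at 405/460 nm excitation/emission, expressed as auto-fluorescence equivalency to triamterene.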

[7] = qHTS assay to test for compound auto fluorescence at 535 nm (green) in HepG2 cell free culture (AID 720686)
[8] = qHTS assay to test for compound auto fluorescence at 460 nm (blue) in HepG2 cells (AID 720687)
Procedure, shortened: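 Cells (2,000/well in MEM with 10% FBS) attached overnight at 37 C, then were exposed to compound or DMSO for 1 hr at 37 C, 5% CO2. Fluorescence read at Ex/Em 405/460 nm, expressed as triamterene-equivalent signal.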

[9] = target: Glucocorticoid receptor (Homo sapiens) (UniProt P04150); assay: qHTS assay to identify small molecule agonists of the glucocorticoid receptor (GR) signaling pathway (AID 720691; active means well fitted activation curve with a large enough effect in the signal ratio in the repeat runs, not every such curve was filed as active; the % refers to the signal ratio); conditions: GR-bla HeLa, beta-lactamase reporter ratio, 18 h; activation: at 62.4 µM (top of the series)
Procedure, shortened: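 Agonist mode in a HeLa line carrying a GRE-controlled beta-lactamase reporter. Compounds act for 18 h at 37 C before a 2 h room-temperature FRET substrate step and fluorescence reading.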

[10] = target: Glucocorticoid receptor (Homo sapiens) (UniProt P04150); assay: qHTS assay to identify small molecule antagonists of the glucocorticoid receptor (GR) signaling pathway (AID 720692; active means well fitted inhibition curve with a large enough effect in the signal ratio in the repeat runs, not every such curve was filed as active; the % refers to the signal ratio)
Procedure, shortened: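 Cells plated, rested 4 h at 37 C/5% CO2; compounds in DMSO pin-transferred; dexamethasone added to 5 nM final; 18 h at 37 C; B/G FRET substrate added, 2 h room temperature; fluorescence measured.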

[11] = qHTS assay to identify small molecule antagonists of the glucocorticoid receptor (GR) signaling pathway - cell viability counter screen (AID 720693); further: nearly all actives have a fitted effect of over 55% in size
[12] = qHTS assay for identifying genotoxic compounds that show differential cytotoxicity against isogenic chicken DT40 cell lines with known DNA damage response pathways - Rev3 mutant cell line (AID 743014); further: nearly all actives have a fitted effect of over 55% in size; further: potency means the concentration at half of the fitted maximal effect
[13] = qHTS assay for identifying genotoxic compounds that show differential cytotoxicity against isogenic chicken DT40 cell lines with known DNA damage response pathways - Rad54/Ku70 mutant cell line (AID 743015); further: nearly all actives have a fitted effect of over 60% in size; further: potency means the concentration at half of the fitted maximal effect
[14] = qHTS assay to identify small molecule antagonists of the androgen receptor (AR) signaling pathway - cell viability counter screen (AID 743033; further: nearly all actives have a fitted effect of over 45% in size)
[15] = qHTS assay to identify small molecule antagonists of the androgen receptor (AR) signaling pathway using the MDA cell line - cell viability counter screen (AID 743041; further: nearly all actives have a fitted effect of over 45% in size)
Procedure, shortened: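 MDA-kb2 AR-luc human breast carcinoma cells (MMTV-luciferase, AR/GR responsive) were treated with compounds plus R1881 agonist for 16 h at 37 °C. Viability was read as CellTiter-Fluor fluorescence in the same wells as the reporter assay.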

[16] = qHTS assay for identifying genotoxic compounds that show differential cytotoxicity against isogenic chicken DT40 cell lines with known DNA damage response pathways - wild type cell line (AID 743012); further: nearly all actives have a fitted effect of over 60% in size; further: potency means the concentration at half of the fitted maximal effect
Procedure, shortened: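 Cells (DT40 wild type, 300/well) are treated with DMSO-dissolved compounds after a ~0.5 h pre-incubation and kept 40 h at 37 C/5% CO2. Viability is then measured by CellTiter-Glo luminescence following 30 min at room temperature.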

[17] = target: Androgen receptor (Homo sapiens) (UniProt P10275); assay: qHTS assay to identify small molecule antagonists of the androgen receptor (AR) signaling pathway (AID 743035; active means well fitted inhibition curve with a large enough effect in the signal ratio in the repeat runs, not every such curve was filed as active; the % refers to the signal ratio)
Procedure, shortened: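 Antagonism is scored as loss of R1881-driven beta-lactamase reporter expression in HEK293 cells carrying the reporter under a UAS element, after 16 h co-treatment at 37C and a 2 h room-temperature FRET substrate read.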

[18] = target: Androgen receptor (Homo sapiens) (UniProt P10275); assay: qHTS assay to identify small molecule agonists of the androgen receptor (AR) signaling pathway using the MDA cell line (AID 743040; further: nearly all actives have a fitted effect of over 20% in size)
Procedure, shortened: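 MDA-kb2 breast carcinoma cells stably carrying an MMTV-driven luciferase reporter (AR- and GR-responsive) were seeded and held 5 h at 37C, 0% CO2, then exposed to compounds in DMSO for 16 h. Luminescence was read 30 min after ONE-Glo addition.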

[19] = target: Androgen receptor (Homo sapiens) (UniProt P10275); assay: qHTS assay to identify small molecule antagonists of the androgen receptor (AR) signaling pathway using the MDA cell line (AID 743042; further: nearly all actives have a fitted effect of over 55% in size)
Procedure, shortened: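 MDA-kb2 cells (human breast carcinoma, stably carrying an MMTV-luciferase reporter responsive to AR and GR) were plated at 3,000 cells/well and preincubated 5 hr at 37C, then given compound plus R1881 agonist for 16 h. ONE-Glo luminescence was read.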

Measured: Potency

Chain of Glucocorticoid receptor (Homo sapiens) (P04150 whole entry, looked up): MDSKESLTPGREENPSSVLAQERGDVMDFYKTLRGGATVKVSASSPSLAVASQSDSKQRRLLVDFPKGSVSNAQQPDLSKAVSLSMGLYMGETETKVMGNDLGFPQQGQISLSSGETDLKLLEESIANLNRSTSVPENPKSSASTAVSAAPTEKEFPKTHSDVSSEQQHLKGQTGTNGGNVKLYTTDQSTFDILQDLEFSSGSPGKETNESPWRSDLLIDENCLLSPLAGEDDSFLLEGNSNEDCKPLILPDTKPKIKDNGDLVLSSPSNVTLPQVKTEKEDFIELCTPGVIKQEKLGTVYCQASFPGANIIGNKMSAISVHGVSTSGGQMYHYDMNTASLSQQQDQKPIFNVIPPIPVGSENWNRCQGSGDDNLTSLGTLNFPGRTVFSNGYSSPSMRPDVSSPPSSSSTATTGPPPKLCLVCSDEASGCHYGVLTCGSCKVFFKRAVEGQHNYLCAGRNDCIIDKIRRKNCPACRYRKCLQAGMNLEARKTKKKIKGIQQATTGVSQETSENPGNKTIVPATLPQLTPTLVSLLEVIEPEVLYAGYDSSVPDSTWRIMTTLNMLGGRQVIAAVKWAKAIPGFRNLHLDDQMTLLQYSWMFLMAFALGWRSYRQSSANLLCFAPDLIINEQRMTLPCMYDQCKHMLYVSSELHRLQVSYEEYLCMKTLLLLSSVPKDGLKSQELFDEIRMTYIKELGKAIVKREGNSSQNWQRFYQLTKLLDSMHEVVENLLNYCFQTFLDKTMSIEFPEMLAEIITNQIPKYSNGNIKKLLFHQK
Chain of Androgen receptor (Homo sapiens) (P10275 whole entry, looked up): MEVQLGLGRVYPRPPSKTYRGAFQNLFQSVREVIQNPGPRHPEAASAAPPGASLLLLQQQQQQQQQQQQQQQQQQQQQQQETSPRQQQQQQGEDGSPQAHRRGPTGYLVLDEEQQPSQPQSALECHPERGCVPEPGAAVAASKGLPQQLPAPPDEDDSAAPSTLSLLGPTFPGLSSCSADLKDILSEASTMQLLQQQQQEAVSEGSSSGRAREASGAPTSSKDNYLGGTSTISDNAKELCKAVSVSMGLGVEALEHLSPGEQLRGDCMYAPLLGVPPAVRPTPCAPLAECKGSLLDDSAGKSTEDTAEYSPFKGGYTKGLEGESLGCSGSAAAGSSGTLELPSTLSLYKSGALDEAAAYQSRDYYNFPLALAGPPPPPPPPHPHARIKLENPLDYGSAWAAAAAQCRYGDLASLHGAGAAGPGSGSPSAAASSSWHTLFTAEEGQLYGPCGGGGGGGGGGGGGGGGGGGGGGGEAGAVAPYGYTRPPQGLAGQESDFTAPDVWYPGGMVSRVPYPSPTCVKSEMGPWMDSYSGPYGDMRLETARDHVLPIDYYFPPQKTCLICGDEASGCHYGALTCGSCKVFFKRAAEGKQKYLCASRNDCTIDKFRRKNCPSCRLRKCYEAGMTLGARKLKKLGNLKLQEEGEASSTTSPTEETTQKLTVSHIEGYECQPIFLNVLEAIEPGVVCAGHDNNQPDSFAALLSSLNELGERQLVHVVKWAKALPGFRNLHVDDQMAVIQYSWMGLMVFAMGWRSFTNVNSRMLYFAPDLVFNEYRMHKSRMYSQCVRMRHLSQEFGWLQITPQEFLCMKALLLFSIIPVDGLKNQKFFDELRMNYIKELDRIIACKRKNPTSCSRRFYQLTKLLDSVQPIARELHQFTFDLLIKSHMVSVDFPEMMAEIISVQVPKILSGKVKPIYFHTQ

Cc1ccc2cc3c(ccc4ccccc43)c3c2c1CC3
inactive: [1] | [2] | [3] | [4] | [5] | [6] | [7] | [8] | [9] | [10] | [11] | [12] | [13] | [14] | [15]

C=Cc1cccc(CCl)c1
inactive: [1] | [2] | [3] | [4] | [5] | [6] | [7] | [8] | [9] | [10] | [11] | [16] | [13] | [14] | [15]

O=C(NC(=O)c1ccccc1Cl)Nc1ccc(OC(F)(F)F)cc1
inactive: [1] | [2] | [3] | [4] | [5] | [6] | [7] | [8] | [9] | [10] | [11] | [16] | [13] | [14] | [17] | [18] | [15] | [19]

CCOC(=O)CCN(SN(C)C(=O)Oc1cccc2c1OC(C)(C)C2)C(C)C
inactive: [1] | [2] | [3] | [4] | [5] | [6] | [7] | [8] | [9] | [10] | [11] | [14] | [15]
active: [16] 17.2 µM | [12] 24.3 µM | [13] 21.7 µM

NC(=O)C(Cl)Cl
inactive: [1] | [2] | [3] | [4] | [5] | [6] | [7] | [8] | [9] | [10] | [11] | [16] | [12] | [13] | [14]

CNC(=O)O/N=C(\C)C(C)S(C)(=O)=O (stereo not drawn)
inactive: [1] | [2] | [3] | [4] | [5] | [6] | [7] | [8] | [9] | [10] | [11] | [16] | [13] | [14]

Reference: PubChem BioAssay (Tox21)
